From the supplement of paper PMC11732987, “Enantioselective OTUD7B fragment discovery through chemoproteomics screening and high-throughput optimisation” (Communications Chemistry, 2025)

Legend:
Experiment in all cases: log2 ratio of Biotin-Ahx-Ub-VS probe labelling (fragment/DMSO); higher = less target engagement (more negative = stronger competition), active = hit call of the paper (q ≤ 0.05, log2 ratio ≤ -1)
Settings in all cases: compound concentration: 200 uM; treatment time: 3 h
[1] = biological target: T1, USP19 (UniProt O94966)
T1 sequence (whole entry): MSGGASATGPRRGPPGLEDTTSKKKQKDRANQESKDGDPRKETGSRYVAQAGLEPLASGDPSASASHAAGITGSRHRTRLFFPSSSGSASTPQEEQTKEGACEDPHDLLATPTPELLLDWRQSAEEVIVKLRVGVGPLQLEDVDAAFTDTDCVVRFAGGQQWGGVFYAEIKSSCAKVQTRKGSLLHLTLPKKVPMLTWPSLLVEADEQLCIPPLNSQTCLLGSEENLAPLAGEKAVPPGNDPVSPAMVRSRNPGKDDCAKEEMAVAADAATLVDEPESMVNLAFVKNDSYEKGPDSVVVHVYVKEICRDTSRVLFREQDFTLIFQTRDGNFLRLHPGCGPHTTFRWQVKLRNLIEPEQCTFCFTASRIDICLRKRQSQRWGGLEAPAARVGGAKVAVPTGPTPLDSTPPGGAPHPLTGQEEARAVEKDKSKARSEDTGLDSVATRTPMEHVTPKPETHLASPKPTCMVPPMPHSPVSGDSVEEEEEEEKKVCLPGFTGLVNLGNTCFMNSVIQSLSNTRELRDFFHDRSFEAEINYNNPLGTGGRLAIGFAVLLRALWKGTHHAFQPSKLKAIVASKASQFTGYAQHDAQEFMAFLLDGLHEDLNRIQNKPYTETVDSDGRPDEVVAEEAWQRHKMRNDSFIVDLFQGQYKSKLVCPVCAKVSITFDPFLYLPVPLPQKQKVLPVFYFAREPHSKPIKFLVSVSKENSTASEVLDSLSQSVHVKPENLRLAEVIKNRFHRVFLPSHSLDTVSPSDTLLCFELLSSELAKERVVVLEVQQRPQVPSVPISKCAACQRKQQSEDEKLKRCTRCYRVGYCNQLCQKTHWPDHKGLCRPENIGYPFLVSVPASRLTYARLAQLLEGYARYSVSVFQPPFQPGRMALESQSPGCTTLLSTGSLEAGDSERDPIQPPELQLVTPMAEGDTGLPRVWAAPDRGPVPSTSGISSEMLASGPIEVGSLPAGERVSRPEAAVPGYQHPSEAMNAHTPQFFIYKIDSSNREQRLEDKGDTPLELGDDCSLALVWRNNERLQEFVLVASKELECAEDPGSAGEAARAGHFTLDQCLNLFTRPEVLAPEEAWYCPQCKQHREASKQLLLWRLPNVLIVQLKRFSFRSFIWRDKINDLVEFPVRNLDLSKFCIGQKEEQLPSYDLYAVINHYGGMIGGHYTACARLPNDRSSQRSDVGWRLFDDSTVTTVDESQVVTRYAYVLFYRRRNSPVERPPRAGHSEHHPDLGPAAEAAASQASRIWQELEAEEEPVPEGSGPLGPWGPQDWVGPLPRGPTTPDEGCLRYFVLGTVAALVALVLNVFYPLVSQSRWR
Outline: (§1)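 HEK293T lysate in Tris/CHAPS/IGEPAL buffer with protease inhibitors (495 µg per sample) was given fragment at 200 µM or vehicle for 3 h, in triplicate. It then received Biotin-Ahx-Ub-VS at 0.5 µM final for 1 h. Labelled DUBs were NeutrAvidin-enriched, digested with LysC and trypsin, and run by diaPASEF LC-MS/MS. Values are average log2 fragment/vehicle ratios by unpaired t-test on global-median-normalised Spectronaut quantities of proteins with ≥2 unique peptides.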

[2] = biological target: USP24 (UniProt Q9UPU5)
Outline: as §1

[3] = biological target: T2, USP25 (UniProt Q9UHP3)
T2 sequence (whole entry): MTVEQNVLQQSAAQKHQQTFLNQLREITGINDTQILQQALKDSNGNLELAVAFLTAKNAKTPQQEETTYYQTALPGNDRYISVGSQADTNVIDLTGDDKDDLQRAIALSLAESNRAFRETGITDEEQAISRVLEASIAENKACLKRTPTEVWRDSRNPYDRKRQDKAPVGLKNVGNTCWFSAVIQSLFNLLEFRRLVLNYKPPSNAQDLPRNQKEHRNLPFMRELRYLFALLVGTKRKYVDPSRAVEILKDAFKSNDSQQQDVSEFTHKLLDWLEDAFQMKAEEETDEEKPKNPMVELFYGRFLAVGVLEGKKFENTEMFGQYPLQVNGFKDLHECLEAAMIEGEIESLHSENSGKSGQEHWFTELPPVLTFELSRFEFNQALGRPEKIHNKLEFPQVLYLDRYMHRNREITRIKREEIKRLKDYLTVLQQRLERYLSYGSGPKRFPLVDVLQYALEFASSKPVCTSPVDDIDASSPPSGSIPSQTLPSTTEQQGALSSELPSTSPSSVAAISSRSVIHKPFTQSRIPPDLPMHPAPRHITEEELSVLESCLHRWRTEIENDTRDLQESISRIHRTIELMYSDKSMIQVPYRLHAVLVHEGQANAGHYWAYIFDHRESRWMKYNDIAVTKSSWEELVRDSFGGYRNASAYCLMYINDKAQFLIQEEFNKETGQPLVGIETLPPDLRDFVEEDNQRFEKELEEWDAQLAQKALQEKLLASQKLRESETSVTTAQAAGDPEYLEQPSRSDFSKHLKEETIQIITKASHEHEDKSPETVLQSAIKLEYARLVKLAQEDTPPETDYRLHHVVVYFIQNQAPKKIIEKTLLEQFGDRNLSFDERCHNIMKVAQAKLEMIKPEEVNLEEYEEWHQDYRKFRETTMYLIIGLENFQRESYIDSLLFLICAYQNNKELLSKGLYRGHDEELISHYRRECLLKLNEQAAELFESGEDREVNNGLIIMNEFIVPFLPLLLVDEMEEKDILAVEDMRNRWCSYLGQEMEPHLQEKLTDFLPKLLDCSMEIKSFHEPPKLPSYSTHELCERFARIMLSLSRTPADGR
Outline: as §1

[4] = biological target: T3, USP28 (UniProt Q96RU2)
T3 sequence (whole entry): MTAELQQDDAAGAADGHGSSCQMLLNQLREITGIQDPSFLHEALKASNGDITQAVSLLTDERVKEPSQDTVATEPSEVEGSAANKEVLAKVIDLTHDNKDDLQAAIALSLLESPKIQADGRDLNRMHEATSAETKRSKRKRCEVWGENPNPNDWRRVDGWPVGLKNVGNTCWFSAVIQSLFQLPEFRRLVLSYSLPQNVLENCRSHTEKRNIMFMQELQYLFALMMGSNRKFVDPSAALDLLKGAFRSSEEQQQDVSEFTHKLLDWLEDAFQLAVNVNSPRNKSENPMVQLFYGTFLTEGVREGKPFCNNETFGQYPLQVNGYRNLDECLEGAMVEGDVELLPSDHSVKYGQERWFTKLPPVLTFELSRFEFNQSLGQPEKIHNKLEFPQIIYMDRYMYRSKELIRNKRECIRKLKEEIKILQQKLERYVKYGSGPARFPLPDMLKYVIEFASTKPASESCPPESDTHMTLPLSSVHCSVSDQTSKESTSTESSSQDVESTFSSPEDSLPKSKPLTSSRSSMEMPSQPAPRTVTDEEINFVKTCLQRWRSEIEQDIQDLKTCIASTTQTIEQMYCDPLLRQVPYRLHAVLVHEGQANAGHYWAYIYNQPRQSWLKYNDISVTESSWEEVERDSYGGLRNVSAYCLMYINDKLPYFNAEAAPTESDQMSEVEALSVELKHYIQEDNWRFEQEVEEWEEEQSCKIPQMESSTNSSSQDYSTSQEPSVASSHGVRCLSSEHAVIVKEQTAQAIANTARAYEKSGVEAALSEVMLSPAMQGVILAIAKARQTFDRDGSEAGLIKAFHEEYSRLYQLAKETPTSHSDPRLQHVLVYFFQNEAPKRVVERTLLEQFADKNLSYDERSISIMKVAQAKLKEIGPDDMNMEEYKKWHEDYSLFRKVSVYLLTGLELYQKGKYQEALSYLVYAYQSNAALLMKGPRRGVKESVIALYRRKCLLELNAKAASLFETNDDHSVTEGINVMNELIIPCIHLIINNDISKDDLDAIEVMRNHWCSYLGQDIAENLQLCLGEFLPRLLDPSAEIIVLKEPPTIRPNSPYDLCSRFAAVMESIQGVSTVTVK
Outline: as §1

Measured: log2 ratio of Biotin-Ahx-Ub-VS probe labelling

USP24, sequence (Q9UPU5 whole entry): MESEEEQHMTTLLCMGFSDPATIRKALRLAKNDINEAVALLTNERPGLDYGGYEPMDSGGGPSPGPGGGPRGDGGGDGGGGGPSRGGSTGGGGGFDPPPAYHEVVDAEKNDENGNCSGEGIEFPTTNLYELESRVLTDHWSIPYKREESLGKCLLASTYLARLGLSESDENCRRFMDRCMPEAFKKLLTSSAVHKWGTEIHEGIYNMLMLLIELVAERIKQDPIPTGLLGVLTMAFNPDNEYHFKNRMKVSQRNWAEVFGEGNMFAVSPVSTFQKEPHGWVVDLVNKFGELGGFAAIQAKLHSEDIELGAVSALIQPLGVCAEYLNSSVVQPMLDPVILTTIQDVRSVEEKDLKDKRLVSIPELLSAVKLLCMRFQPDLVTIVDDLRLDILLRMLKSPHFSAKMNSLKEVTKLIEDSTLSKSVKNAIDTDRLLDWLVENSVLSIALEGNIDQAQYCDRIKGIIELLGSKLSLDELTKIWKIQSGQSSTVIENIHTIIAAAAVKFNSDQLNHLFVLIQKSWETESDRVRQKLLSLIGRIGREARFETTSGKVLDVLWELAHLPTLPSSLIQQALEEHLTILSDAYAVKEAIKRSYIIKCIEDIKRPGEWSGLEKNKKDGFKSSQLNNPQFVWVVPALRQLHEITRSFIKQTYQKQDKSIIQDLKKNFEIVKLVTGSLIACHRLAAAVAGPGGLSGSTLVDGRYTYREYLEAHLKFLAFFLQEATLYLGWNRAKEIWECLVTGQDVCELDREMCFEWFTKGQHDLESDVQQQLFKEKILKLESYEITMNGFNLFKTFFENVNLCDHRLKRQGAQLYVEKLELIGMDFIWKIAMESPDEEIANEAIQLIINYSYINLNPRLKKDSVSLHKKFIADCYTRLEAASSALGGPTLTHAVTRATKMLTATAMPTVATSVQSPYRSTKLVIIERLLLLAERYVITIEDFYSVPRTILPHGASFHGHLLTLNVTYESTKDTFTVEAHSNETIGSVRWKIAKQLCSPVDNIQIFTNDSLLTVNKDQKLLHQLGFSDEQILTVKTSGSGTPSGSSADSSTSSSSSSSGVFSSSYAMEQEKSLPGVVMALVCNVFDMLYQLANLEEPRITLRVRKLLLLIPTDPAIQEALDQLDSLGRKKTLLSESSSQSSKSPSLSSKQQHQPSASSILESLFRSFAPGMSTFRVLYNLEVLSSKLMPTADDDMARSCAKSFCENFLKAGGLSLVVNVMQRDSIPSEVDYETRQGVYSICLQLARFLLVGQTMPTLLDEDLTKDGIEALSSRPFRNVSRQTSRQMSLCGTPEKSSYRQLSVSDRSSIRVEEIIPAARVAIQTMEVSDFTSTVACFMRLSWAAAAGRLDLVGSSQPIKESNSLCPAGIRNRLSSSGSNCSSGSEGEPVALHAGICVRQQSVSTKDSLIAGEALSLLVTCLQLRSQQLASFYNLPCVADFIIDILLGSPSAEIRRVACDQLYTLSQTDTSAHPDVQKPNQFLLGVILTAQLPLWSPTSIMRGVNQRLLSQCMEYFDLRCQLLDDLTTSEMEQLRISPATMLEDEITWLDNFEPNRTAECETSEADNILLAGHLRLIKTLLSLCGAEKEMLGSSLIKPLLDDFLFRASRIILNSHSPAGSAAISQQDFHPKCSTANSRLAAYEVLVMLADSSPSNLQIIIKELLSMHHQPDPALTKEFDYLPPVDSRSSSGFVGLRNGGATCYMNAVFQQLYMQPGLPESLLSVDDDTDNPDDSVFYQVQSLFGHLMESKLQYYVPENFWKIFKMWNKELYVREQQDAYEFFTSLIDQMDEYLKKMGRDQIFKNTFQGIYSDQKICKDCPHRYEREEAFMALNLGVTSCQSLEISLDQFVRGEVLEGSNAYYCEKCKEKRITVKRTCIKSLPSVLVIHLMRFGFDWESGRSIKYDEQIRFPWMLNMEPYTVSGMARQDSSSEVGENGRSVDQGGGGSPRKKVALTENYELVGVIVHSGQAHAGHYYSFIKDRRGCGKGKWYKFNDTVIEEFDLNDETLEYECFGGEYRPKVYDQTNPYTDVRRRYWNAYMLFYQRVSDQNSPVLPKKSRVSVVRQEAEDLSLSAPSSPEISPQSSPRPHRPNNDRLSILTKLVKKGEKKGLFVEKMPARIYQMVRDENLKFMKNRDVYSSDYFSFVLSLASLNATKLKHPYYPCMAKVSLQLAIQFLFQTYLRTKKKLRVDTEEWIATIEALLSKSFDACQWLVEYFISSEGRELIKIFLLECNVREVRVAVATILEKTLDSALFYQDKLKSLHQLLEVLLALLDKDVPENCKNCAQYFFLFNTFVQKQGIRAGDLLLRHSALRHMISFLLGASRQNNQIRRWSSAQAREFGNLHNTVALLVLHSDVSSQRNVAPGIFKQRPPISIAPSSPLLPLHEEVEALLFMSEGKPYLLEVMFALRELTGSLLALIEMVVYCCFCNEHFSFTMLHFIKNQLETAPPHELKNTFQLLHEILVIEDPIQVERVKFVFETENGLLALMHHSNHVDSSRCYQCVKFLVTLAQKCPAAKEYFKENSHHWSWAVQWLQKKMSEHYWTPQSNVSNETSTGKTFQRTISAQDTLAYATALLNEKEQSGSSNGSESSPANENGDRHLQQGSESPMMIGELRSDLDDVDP

Cc1ccc(N2CCC(NC(=O)CCl)C2=O)cc1 (centres undefined)
inactive: [1] 0.0818 | [2] 0.141 | [3] 0.0471 | [4] -0.0346
